Measured values taken from ChEMBL document CHEMBL1961873, “Compounds: GSK PKIS; Assays: Nanosyn kinase panel” (2012).

Columns and labels:
[1] = molecular target: Sphingosine kinase 1 (Homo sapiens) (UniProt Q9NYA1); settings: at 1 µM;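 further: mean SPHK1 inhibition value reported from the GSK PKIS kinase panel screen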
[2] = molecular target: T1, Sphingosine kinase 2 (Homo sapiens) (UniProt Q9NRA0); settings: at 0.1 µM
T1 sequence (whole entry): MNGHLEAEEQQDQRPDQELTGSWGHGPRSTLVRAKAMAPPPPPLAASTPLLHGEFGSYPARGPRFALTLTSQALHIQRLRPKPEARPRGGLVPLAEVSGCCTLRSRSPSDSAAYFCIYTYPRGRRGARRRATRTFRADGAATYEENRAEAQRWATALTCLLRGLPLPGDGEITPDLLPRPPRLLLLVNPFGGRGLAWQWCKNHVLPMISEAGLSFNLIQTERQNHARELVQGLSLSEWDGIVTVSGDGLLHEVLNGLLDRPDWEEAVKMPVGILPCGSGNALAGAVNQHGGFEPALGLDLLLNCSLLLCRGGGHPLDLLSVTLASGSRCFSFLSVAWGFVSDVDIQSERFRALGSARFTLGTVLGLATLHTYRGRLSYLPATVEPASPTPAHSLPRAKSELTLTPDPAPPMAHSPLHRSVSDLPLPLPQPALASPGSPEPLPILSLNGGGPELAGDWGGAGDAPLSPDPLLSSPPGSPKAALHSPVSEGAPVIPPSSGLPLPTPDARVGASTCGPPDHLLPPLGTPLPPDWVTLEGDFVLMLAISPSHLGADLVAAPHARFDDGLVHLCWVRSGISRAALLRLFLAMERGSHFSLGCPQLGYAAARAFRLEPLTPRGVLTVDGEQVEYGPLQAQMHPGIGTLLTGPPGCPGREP

[3] = molecular target: T1, Sphingosine kinase 2 (Homo sapiens); settings: at 1 µM
[4] = molecular target: Casein kinase II subunit alpha (Homo sapiens) (UniProt P68400); settings: at 0.1 µM
[5] = molecular target: Casein kinase II subunit alpha (Homo sapiens) (UniProt P68400); settings: at 1 µM
[6] = molecular target: T2, Inhibitor of nuclear factor kappa-B kinase subunit alpha (Homo sapiens) (UniProt O15111); settings: at 0.1 µM
T2 sequence (whole entry): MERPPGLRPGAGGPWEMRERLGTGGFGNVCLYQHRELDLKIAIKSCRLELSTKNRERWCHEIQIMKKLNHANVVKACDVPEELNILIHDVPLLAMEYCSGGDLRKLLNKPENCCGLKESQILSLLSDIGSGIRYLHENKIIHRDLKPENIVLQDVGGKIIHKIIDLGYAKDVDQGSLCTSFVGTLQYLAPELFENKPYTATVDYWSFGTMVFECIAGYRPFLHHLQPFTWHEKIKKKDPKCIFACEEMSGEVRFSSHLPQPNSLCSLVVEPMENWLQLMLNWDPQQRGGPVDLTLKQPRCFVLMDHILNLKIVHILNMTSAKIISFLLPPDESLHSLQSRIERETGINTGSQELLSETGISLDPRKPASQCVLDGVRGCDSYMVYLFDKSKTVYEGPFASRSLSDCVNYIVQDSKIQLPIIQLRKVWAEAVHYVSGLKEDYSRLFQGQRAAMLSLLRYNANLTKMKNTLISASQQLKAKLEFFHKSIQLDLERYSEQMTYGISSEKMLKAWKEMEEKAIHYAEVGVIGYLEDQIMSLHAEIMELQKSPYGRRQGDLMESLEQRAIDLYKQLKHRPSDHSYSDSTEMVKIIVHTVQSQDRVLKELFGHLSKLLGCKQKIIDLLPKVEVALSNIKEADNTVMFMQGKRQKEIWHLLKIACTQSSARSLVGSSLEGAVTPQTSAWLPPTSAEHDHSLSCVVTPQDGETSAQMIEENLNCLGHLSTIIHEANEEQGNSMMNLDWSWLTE

[7] = molecular target: T2, Inhibitor of nuclear factor kappa-B kinase subunit alpha (Homo sapiens); settings: at 1 µM
[8] = molecular target: T3, Inhibitor of nuclear factor kappa-B kinase subunit beta (Homo sapiens) (UniProt O14920); settings: at 0.1 µM
T3 sequence (whole entry): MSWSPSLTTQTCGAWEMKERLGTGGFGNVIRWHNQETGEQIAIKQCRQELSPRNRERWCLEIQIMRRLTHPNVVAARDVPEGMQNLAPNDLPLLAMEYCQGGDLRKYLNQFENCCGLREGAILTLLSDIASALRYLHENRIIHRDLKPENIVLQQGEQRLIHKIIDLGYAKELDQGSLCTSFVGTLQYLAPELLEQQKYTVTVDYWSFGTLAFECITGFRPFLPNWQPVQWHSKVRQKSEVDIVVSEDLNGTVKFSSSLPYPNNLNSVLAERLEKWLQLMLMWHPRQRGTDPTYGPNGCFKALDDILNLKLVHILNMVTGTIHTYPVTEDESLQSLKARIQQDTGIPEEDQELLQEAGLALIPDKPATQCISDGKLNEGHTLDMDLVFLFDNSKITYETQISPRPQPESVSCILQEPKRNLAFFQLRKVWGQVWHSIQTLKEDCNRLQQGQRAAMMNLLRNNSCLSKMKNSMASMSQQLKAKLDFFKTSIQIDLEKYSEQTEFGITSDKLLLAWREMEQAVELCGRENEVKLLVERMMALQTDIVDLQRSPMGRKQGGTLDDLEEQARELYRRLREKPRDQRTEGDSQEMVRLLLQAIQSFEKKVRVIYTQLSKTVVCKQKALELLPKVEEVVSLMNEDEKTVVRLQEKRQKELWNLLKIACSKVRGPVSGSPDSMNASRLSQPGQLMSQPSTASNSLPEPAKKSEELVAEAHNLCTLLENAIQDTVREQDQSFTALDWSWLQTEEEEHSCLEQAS

[9] = molecular target: T3, Inhibitor of nuclear factor kappa-B kinase subunit beta (Homo sapiens); settings: at 1 µM
[10] = molecular target: T4, Inhibitor of nuclear factor kappa-B kinase subunit epsilon (Homo sapiens) (UniProt Q14164); settings: at 0.1 µM;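 further: mean inhibition of IKKε reported, from the GSK PKIS dataset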
T4 sequence (whole entry): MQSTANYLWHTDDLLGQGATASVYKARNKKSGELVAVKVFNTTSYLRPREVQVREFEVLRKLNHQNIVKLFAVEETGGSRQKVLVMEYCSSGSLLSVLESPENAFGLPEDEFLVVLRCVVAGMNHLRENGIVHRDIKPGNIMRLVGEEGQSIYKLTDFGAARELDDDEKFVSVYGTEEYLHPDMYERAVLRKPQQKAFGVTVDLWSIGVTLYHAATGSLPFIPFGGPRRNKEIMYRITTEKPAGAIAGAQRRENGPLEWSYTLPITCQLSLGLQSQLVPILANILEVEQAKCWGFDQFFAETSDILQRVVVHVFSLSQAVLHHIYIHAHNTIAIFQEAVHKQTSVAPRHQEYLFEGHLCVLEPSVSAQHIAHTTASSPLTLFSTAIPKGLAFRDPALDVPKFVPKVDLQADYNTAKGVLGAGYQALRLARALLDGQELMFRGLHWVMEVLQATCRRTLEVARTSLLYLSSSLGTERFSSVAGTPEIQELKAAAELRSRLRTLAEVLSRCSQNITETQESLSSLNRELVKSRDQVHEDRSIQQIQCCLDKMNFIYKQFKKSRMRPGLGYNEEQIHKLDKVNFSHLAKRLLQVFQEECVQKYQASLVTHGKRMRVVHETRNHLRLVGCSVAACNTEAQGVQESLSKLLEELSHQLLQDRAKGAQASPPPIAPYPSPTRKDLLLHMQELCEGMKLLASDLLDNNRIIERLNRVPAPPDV

Casein kinase II subunit alpha (Homo sapiens), sequence (P68400 whole entry, looked up): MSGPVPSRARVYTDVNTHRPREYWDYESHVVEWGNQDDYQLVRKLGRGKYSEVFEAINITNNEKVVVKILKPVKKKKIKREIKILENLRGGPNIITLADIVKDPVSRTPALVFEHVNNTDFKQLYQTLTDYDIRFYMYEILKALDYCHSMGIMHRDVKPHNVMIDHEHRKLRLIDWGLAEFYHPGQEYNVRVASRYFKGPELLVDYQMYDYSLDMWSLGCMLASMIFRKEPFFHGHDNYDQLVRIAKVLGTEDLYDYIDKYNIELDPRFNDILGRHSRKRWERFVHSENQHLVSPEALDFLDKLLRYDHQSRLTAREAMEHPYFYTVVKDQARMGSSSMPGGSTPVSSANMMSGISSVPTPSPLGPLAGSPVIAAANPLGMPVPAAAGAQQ
Sphingosine kinase 1 (Homo sapiens), sequence (Q9NYA1 whole entry): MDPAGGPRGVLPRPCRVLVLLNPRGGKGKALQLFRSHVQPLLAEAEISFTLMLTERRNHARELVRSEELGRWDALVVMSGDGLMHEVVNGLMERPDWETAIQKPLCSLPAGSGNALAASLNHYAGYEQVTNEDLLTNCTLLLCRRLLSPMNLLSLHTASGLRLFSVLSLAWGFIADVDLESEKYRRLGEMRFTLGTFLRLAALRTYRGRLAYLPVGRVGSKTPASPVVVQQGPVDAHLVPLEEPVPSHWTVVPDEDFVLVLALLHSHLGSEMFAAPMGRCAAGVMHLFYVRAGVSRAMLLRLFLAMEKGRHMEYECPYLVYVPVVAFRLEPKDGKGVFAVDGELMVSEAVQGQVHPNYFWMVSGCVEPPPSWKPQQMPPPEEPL

CCS(=O)(=O)c1ccc(OC)c(Nc2ncc(-c3cccc(OC)c3)o2)c1
inhibition [1]: 1.37% | inhibition [2]: 0% | inhibition [3]: -2% | inhibition [4]: 5.03% | inhibition [5]: 29.3% | inhibition [6]: 5.66% | inhibition [7]: -4.47% | inhibition [8]: 3.95% | inhibition [9]: 1.16% | inhibition [10]: 0.74%

C[C@@H](Oc1cc(-n2cnc3ccc(OCC4CCN(C)CC4)cc32)sc1C(N)=O)c1ccccc1C(F)(F)F
inhibition [1]: 1.96% | inhibition [2]: -2.47% | inhibition [3]: -0.08% | inhibition [4]: 6.68% | inhibition [5]: 7.31% | inhibition [6]: -3.27% | inhibition [7]: -3.79% | inhibition [8]: -5.4% | inhibition [9]: -3.39% | inhibition [10]: -3.26%

Cc1cc(O)cc(C)c1/C=C/c1cncc(C(=O)N(C)C)c1
inhibition [1]: -0.49% | inhibition [2]: -0.12% | inhibition [3]: 0.05% | inhibition [4]: 4.25% | inhibition [5]: 5.95% | inhibition [6]: 5.21% | inhibition [7]: 9.29% | inhibition [8]: 6.05% | inhibition [9]: 2.23% | inhibition [10]: 2.77%

CS(=O)(=O)CCNCc1nc(-c2ccc3ncnc(Nc4ccc(OCc5cccc(C(F)(F)F)c5)cc4)c3c2)cs1
inhibition [1]: 1.3% | inhibition [2]: 0.09% | inhibition [3]: -0.46% | inhibition [4]: -0.05% | inhibition [5]: 1.3% | inhibition [6]: -2.52% | inhibition [7]: -0.52% | inhibition [8]: 3.26% | inhibition [9]: 1.84% | inhibition [10]: -0.33%

CCn1c(-c2nonc2N)nc2ccc(F)cc21
inhibition [1]: 0.48% | inhibition [2]: 3.46% | inhibition [3]: -5.33% | inhibition [4]: 4.71% | inhibition [5]: 8.79% | inhibition [6]: 4% | inhibition [7]: 6.96% | inhibition [8]: 7.24% | inhibition [9]: 8.68% | inhibition [10]: 8.59%

CCOc1nccc2c1nc(-c1nonc1N)n2CC
inhibition [1]: 7.65% | inhibition [2]: -0.3% | inhibition [3]: 0.06% | inhibition [4]: 5.33% | inhibition [5]: 14.6% | inhibition [6]: 2.3% | inhibition [7]: 3.59% | inhibition [8]: 0.86% | inhibition [9]: 5.41% | inhibition [10]: 7.17%

Nc1nccc(-c2c(-c3ccc(F)cc3)ncn2CCCN2CCOCC2)n1
inhibition [1]: -6.06% | inhibition [2]: -0.3% | inhibition [3]: 0.84% | inhibition [4]: 2.78% | inhibition [5]: 4.35% | inhibition [6]: 3.83% | inhibition [7]: 5.27% | inhibition [8]: 6.3% | inhibition [9]: 5.49% | inhibition [10]: 4.76%

CC(C)c1ccc(Nc2nccc(-c3cnn4ncccc34)n2)cc1
inhibition [1]: 7.28% | inhibition [2]: 0.26% | inhibition [3]: -0.48% | inhibition [4]: 10.7% | inhibition [5]: 43.4% | inhibition [6]: 18.7% | inhibition [7]: 64.1% | inhibition [8]: 7.7% | inhibition [9]: 23% | inhibition [10]: 4.12%

ON=C1CCc2cc(-c3nc(C4CCNCC4)[nH]c3-c3ccncc3)ccc21
inhibition [1]: -2.71% | inhibition [2]: 0.13% | inhibition [3]: -0.91% | inhibition [4]: -3.67% | inhibition [5]: -3.6% | inhibition [6]: -9.89% | inhibition [7]: -1.59% | inhibition [8]: 6.16% | inhibition [9]: 4.62% | inhibition [10]: 1.88%

FC(F)(F)c1ccc(-c2nn3ncccc3c2-c2ccnc(Nc3ccc4c(c3)OCCO4)n2)cc1
inhibition [1]: 0.29% | inhibition [2]: 3.37% | inhibition [3]: 4.75% | inhibition [4]: 8.02% | inhibition [5]: 19.8% | inhibition [6]: 1.17% | inhibition [7]: 0.75% | inhibition [8]: 0.04% | inhibition [9]: 2.22% | inhibition [10]: 1.97%

COc1cc2ncnc(Nc3ccc(C)c(O)c3)c2cc1OC
inhibition [1]: -3.1% | inhibition [2]: -0.83% | inhibition [3]: 0.12% | inhibition [4]: 2.65% | inhibition [5]: 6.37% | inhibition [6]: 7.19% | inhibition [7]: 11.6% | inhibition [8]: 6.42% | inhibition [9]: 6.01% | inhibition [10]: 5.22%

O=S(=O)(CCOCc1ccc(-c2ccc3ncnc(Nc4ccc(OCc5cccc(F)c5)c(Cl)c4)c3c2)o1)c1ccccc1
inhibition [1]: 1.2% | inhibition [2]: 0.14% | inhibition [3]: 14.2% | inhibition [4]: 1.35% | inhibition [5]: 4.52% | inhibition [6]: 1.54% | inhibition [7]: 4.26% | inhibition [8]: -0.1% | inhibition [9]: 0.7% | inhibition [10]: 1.59%

N#Cc1cccc(Nc2nccc(-c3cnn4ncccc34)n2)c1
inhibition [1]: -1.39% | inhibition [2]: 0% | inhibition [3]: -6.48% | inhibition [4]: 20.4% | inhibition [5]: 63.9% | inhibition [6]: 9.53% | inhibition [7]: 31% | inhibition [8]: 7.83% | inhibition [9]: 20.5% | inhibition [10]: 7.68%

Nc1nccc(C#Cc2cncnc2Nc2ccc(OCc3cccc(F)c3)c(Cl)c2)n1
inhibition [1]: -0.71% | inhibition [2]: 0.13% | inhibition [3]: -9.13% | inhibition [4]: 1.6% | inhibition [5]: 2.69% | inhibition [6]: 7.39% | inhibition [7]: 2.46% | inhibition [8]: 2.27% | inhibition [9]: -0.17% | inhibition [10]: 4.71%

COC(=O)c1ccc2c(c1)C(=Cc1cc(Br)c(O)c(Br)c1)C(=O)N2
inhibition [1]: -3.43% | inhibition [2]: -0.52% | inhibition [3]: -0.45% | inhibition [4]: 14.7% | inhibition [5]: 47% | inhibition [6]: 5.93% | inhibition [7]: 3% | inhibition [8]: 6.94% | inhibition [9]: 8.75% | inhibition [10]: 7.2%

NC(=O)c1cccc(Nc2nccc(Nc3cccc(F)c3)n2)c1
inhibition [1]: 0.76% | inhibition [2]: 0% | inhibition [3]: 0.34% | inhibition [4]: 1.61% | inhibition [5]: 3.67% | inhibition [6]: 0.56% | inhibition [7]: 4.67% | inhibition [8]: 6.25% | inhibition [9]: 22.3% | inhibition [10]: 2.08%

Cc1ccc(Nc2ccnc(Nc3cccc(C(N)=O)c3)n2)cc1O
inhibition [1]: -3.44% | inhibition [2]: 0.84% | inhibition [3]: 0.08% | inhibition [4]: 4.12% | inhibition [5]: 10.5% | inhibition [6]: 4.77% | inhibition [7]: 9.75% | inhibition [8]: 7.9% | inhibition [9]: 26.8% | inhibition [10]: 11.4%
